According to PubChem BioAssay AID651819 (National Center for Advancing Translational Sciences (NCATS), 2012):
“And” between values parts separate entries of the source, which are not always exact repeats. Identical values can stand only once. Screen size: about 360,000 compounds; about 1,100 (0.31%) were called active. The sample holds actives, similar compounds and a random draw of the others, so the mix is not that of the screen. Rule as the data show it: active = activity change below about -30%; inactive = the rest.
% is scaled to controls: 0 for no effect and ±100 for the full control effect.

The compounds below were run on cytosolic chaperonin (CCT/TRiC complex) (assay: High-Throughput Screening for Modulators of Cytosolic Chaperonin Activity). Conditions: purified chaperonin ATPase assay, HTRF ADP detection, 30 min; active compounds read low.
Outline: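 ATPase activity: ADP formed was measured by HTRF Transcreener (665/615 nm ratio) after 30 min at 37 deg C with 10 uM ATP. Compounds screened at one 76 uM concentration against 40 or 20 nM TRiC in Tris pH 7.4/KCl/MgCl2/DTT buffer.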
For CC(C)(C)CN1C(=O)C(=O)NC[C@H]1Cc1cccc2ccccc12, the activity change was -2.37% (inactive). For CC(C)(C)OC(=O)CNC(=O)c1[nH]cnc1C(=O)N[C@@H](CCCCN)C(=O)OC(C)(C)C, the activity change was 0.783% (inactive). With Cc1ccc(CN2C(=O)CCC2C(=O)NCCCN2CCCCC2C)cc1 (configuration not stated) the activity change was 0.0456% (inactive). With CC1=C(C(=O)OC(C)(C)C)C(c2ccc(Br)cc2)NC(=O)N1CCCC(=O)O (configuration not stated) the activity change was -0.201% (inactive). For O=C(NCc1cccnc1)c1cnc2ccccc2n1, the activity change was -37.4% (active). With CC(=O)Nc1ccc(S(=O)(=O)NCC2CCC(C(=O)NCCc3ccccc3)CC2)cc1 (configuration not stated) the activity change was -1.57% (inactive). With Cc1ccc2c(c1)c1ncnc(N3CCc4ccccc4C3)c1n2C the activity change was 1.95% (inactive). For COc1ccc(N)c(C)c1, the activity change was -0.166% (inactive). In the case of Cc1ccc(CNC(=O)CCN2C(=O)[C@@H]3Cc4ccccc4CN3C2=O)cc1, the activity change is reported as -0.496% (inactive). For CC(C)N1C(=O)C2C(C(=O)NC3CCCCC3)C3C=CC2(O3)C1C(=O)NC1CCCC1 (configuration not stated), the activity change was -2.56% (inactive). O=C(CSCc1c(F)cccc1Cl)NCC1CCCO1 (configuration not stated) was tested, and the activity change was -0.136% (inactive). Cc1c(O)c(C)c2c(c1O)C(=O)C[C@@H](c1ccccc1)O2 was tested, and the activity change was -31.9% (active). For O=C(CCn1nnc2ccccc21)OCC(=O)c1ccc([N+](=O)[O-])cc1, the activity change was 1.01% (inactive). O=C(CC(n1cncn1)C(Cl)(Cl)Cl)c1ccc([N+](=O)[O-])cc1 (configuration not stated) was tested, and the activity change was -37.2% (active). COc1ccc2c(C)cc3nnnn3c2c1 was tested, and the activity change was -38.8% (active). With CCOC1CS(=O)(=O)CC1OCC (configuration not stated) the activity change was 0.485% (inactive). With OC(c1ccccc1)c1nc(-c2cnc3ccccc3c2)cs1 (configuration not stated) the activity change was -40.1% (active). O=C(O)c1ccccc1-c1ccccc1C(=O)NCc1cccnc1 was tested, and the activity change was -1.06% (inactive). With CCN(CC)CCN1C(=O)C2C(C(=O)Nc3ccc(Br)cc3)C3C=CC2(O3)C1C(=O)NC1CCCCC1 (configuration not stated) the activity change was -40.8% (active). For CCOCCCN1C(=O)C2C(C(=O)Nc3ccc(OCC)cc3)C3C=CC2(O3)C1C(=O)NC1CCCCC1 (configuration not stated), the activity change was -2.83% (inactive). For O=C1C2C3C=CC(C3)C2C(=O)N1c1ncc([N+](=O)[O-])s1 (configuration not stated), the activity change was -1.62% (inactive). Cc1cc(C)n2nc(C(=O)Nc3cccc(S(=O)(=O)N4CCOCC4)c3)nc2n1 was tested, and the activity change was -34.4% (active). For CN(C(=O)c1cccc(OC2CCN(S(=O)(=O)N(C)C)CC2)c1)C1CCOC1 (configuration not stated), the activity change was -4.71% (inactive). For COC(=O)[C@@]1(Cc2ccc(F)cc2)[C@H]2c3cc(C(=O)N(C)C)n(CCc4c[nH]c5ccc(OC)cc45)c3C[C@H]2CN1C(=O)c1ccccc1, the activity change was -0.685% (inactive). With NC(=O)c1nsc(C(=O)N(CCCN2CCOCC2)C(C(=O)NC2CCCCC2)c2ccc(Cl)cc2)c1N (configuration not stated) the activity change was -0.121% (inactive). For COc1cccc(C(=O)NCCS(=O)(=O)NCC2CCCO2)c1 (configuration not stated), the activity change was -0.161% (inactive). With Cc1ccc(CN2CC(C(=O)NNC(=O)Cn3ccc(C(F)(F)F)n3)CC2=O)cc1 (configuration not stated) the activity change was -2.29% (inactive). Nn1c(SCC(=O)Nc2ccc3c(c2)CCC3)nnc1C1CC1 was tested, and the activity change was -0.2% (inactive). With CCOC(=O)[C@@H]1[C@H]2COc3ccc(Br)cc3[C@H]2N2C(=O)N(c3ccc(Cl)cc3)C(=O)[C@@]12C the activity change was -1.17% (inactive). In the case of COc1ccc(-n2nc3c(c2NC(=O)c2ccc(N4C(=O)CCC4=O)cc2)CSC3)cc1, the activity change is reported as -0.865% (inactive). In the case of Cc1cc(C(=O)NNC(=S)NC(C)c2ccccc2)cs1 (configuration not stated), the activity change is reported as -0.958% (inactive). In the case of COC(=O)c1sccc1N/N=C(\C)c1ccc(F)c(Cl)c1, the activity change is reported as 0.343% (inactive). In the case of COc1ccc(N2C(=O)CCC(C(=O)N(C)C3CCCCC3)C2c2ccc(OC)c(OC)c2)cc1 (configuration not stated), the activity change is reported as -0.957% (inactive). For COc1c(Br)cc2c(C)c(C(=O)N3CCOCC3)oc2c1Br, the activity change was -0.84% (inactive). C=CCNc1nc(N)c([N+](=O)[O-])c(NC2CCCCC2)n1 was tested, and the activity change was -43.9% (active). CCOc1cccc(NC(=O)Cn2nc(-c3ccc4c(c3)OCCO4)ccc2=O)c1 was tested, and the activity change was 2.22% (inactive). O=C(CS(=O)(=O)c1ccccc1)Nc1ccc(S(=O)(=O)Nc2ccccn2)cc1 was tested, and the activity change was 0.548% (inactive). CC1(C(=O)Nc2cccc3cccnc23)CCN1C(=O)CCC1CCCC1 (configuration not stated) was tested, and the activity change was 1.06% (inactive). NC1=NC(c2ccc([N+](=O)[O-])cc2)N(c2ccc(F)cc2)C(N)=N1 (configuration not stated) was tested, and the activity change was 1.53% (inactive). COc1ccccc1N1CCN(C(=O)CSc2ncnc3c2cnn3-c2ccc(C)c(C)c2)CC1 was tested, and the activity change was -0.613% (inactive). C=CS(=O)c1sc(Cl)c(N2CCOCC2)c1[N+](=O)[O-] (configuration not stated) was tested, and the activity change was -1.53% (inactive). In the case of O=C(NCCc1ccc(Cl)cc1)C1CC(=O)N(C2CCCCC2)C1 (configuration not stated), the activity change is reported as -0.359% (inactive). With O=C(Nc1cc(-c2nc3ncccc3o2)ccc1Cl)c1ccco1 the activity change was -2.43% (inactive). With COc1ccc(Nc2ncnc3sc(C)cc23)cc1 the activity change was -82.2% (active). In the case of CC(=O)c1c(C)n(-c2ccc(N(C)C)cc2)c2ccc(OCC(N)=O)cc12, the activity change is reported as 0.0827% (inactive). With CSCCC(=O)N1CCCC(CNC(=O)c2ccccc2Cl)C1 (configuration not stated) the activity change was -0.386% (inactive). In the case of O=S1(=O)CC(N2CCN(c3ccccn3)CC2)CN1Cc1ccc(F)cc1 (configuration not stated), the activity change is reported as -0.743% (inactive). For COC(=O)c1ccc(SCc2ccccc2)nc1, the activity change was -0.717% (inactive). With CCOC(=O)c1ccccc1NC(=O)c1c(N)n(C)c(=O)[nH]c1=O the activity change was 2.1% (inactive). For COc1ccc(CCNS(=O)(=O)c2ccc(F)cc2)cc1OC, the activity change was -67.3% (active). For CN1CCN(c2cc3c(cc2F)c(=O)c(C(=O)O)cn3CCF)CC1, the activity change was -35.1% (active). In the case of Cc1nc2nc3c(cn2n1)C(=O)CC(c1ccccc1)C3 (configuration not stated), the activity change is reported as -0.882% (inactive). In the case of Cc1ccc2nc(-c3ccncc3)cc(C(=O)Nc3ccc(OC(F)F)cc3)c2c1, the activity change is reported as -2.42% (inactive). For CC(CO)(CO)NC(=O)c1ccc(=O)[nH]n1, the activity change was 1.59% (inactive). In the case of COc1ccc(NC(=O)C(=O)NCC(=O)Nc2cccc(C(F)(F)F)c2)cc1, the activity change is reported as -44.8% (active). With O=C(Nc1ccccc1-c1nnn(CC(=O)N2CCN(c3ccccc3)CC2)n1)c1cccs1 the activity change was -3.64% (inactive). Cc1n[nH]c(=O)n1-c1ccc(C(C)C)cc1 was tested, and the activity change was 0.471% (inactive). In the case of CC(C)(C)C(=O)NC1CC2CCCC(C1)N2C(=O)Nc1ccccc1F (configuration not stated), the activity change is reported as -5.23% (inactive). Cc1onc(-c2c(F)cccc2Cl)c1C(=O)Nc1cccc(S(=O)(=O)N2CCCCC2)c1 was tested, and the activity change was -0.204% (inactive). In the case of COc1ccc(S(=O)(=O)N2CCOC2CNC(=O)C(=O)NCc2ccncc2)cc1OC (configuration not stated), the activity change is reported as 0.662% (inactive). COc1ccc(NC(=O)C2CCC(CNS(=O)(=O)c3csc(C(N)=O)c3)CC2)cc1OC (configuration not stated) was tested, and the activity change was -80.6% (active). CCN(CC)CCCN=C(N)N was tested, and the activity change was -0.0838% (inactive). For O=C(Cn1c[n+](CC(=O)c2ccc([N+](=O)[O-])cc2)cn1)c1ccc([N+](=O)[O-])cc1, the activity change was 1.85% (inactive) and -0.852% (inactive). For Cc1ccc(C)c(N2CCN(C(=O)CCCCCn3c(=S)[nH]c4ccc(N5CCOCC5)cc4c3=O)CC2)c1, the activity change was 1.65% (inactive). For COc1ccc(CCNC(=O)CCc2ccccc2O)cc1OC, the activity change was -0.891% (inactive). For Nc1ccc(OCC(O)C[n+]2ccc(CCS(=O)(=O)[O-])cc2)cc1 (configuration not stated), the activity change was -32.1% (active). For CCOC(=O)N/N=C1\CC(C)S(=O)(=O)c2ccc(Cl)cc21 (configuration not stated), the activity change was -3.43% (inactive). O=C(NCCCN1CCCCC1)C1CC(=O)N(CCc2ccccc2)C1 (configuration not stated) was tested, and the activity change was 0.88% (inactive). With CC12CN(Cc3ccccc3)CC(C)(CN(Cc3ccccc3)C1)C2=NO the activity change was 1.91% (inactive). O=C(Cn1nc([N+](=O)[O-])nc1Br)NC1CCCCC1 was tested, and the activity change was -63% (active). With CCc1ccc(S(=O)(=O)NCC(O)COc2ccc(OC)cc2)cc1 (configuration not stated) the activity change was 2.49% (inactive). CCCc1ccc(OCC(O)CN2CCN(C(=O)OCC)CC2)cc1 (configuration not stated) was tested, and the activity change was 0.305% (inactive). With O=C1c2ccccc2C(O)N1Cc1ccccc1 (configuration not stated) the activity change was -1.07% (inactive). With CCOC(=O)CSc1ncc(-c2cccc(Cl)c2)cn1 the activity change was -0.564% (inactive). In the case of Cc1n[nH]c(=O)n1-c1ccc(Oc2ccccc2)cc1, the activity change is reported as -105% (active). For CC(O)(c1cccc(F)c1)c1nc(-c2ccc3c(c2)OCO3)cs1 (configuration not stated), the activity change was -0.833% (inactive). CN(C(=O)CC(NC(=O)c1ccccc1)(c1ccccc1)c1ccccc1)c1ccccc1 was tested, and the activity change was -1.61% (inactive). With COC(=O)CN(c1nc(C)c(Cl)c(OC)n1)S(=O)(=O)c1ccc(C)cc1 the activity change was 2.28% (inactive). Cn1c(=O)c(=O)n(C)c2cc(S(=O)(=O)NCCc3ccccc3)ccc21 was tested, and the activity change was -5.22% (inactive). With O=C(NC(=O)c1cc(OCC(F)(F)F)ccc1OCC(F)(F)F)Nc1ccccc1 the activity change was -0.0973% (inactive). In the case of Cc1ccc(-c2nc(CS(=O)(=O)CC(=O)NCc3ccc4c(c3)OCO4)c(C)o2)cc1, the activity change is reported as -39.8% (active). For Cc1nn(CC(=O)NC2CCCCC2)c(=O)c2cccn12, the activity change was 0.008% (inactive). In the case of COc1cccc(C(NC(C)=O)c2nc(-c3cnc4ccccc4c3)cs2)c1 (configuration not stated), the activity change is reported as 0.873% (inactive). With CS(=O)(=O)N(Cc1nc2sc3c(c2c(=O)[nH]1)CCCC3)C1CCCCC1 the activity change was -3.6% (inactive). In the case of COc1ccc(-c2nc(CS(=O)(=O)CC(=O)NCc3cccc(Br)c3)c(C)o2)cc1, the activity change is reported as -0.857% (inactive). In the case of COC(=O)c1ccc(-n2cnc3ccccc32)nc1, the activity change is reported as -67.7% (active). O=C(OCCN1CCOCC1)C1(c2ccccc2)CCCCC1 was tested, and the activity change was 0.343% (inactive).
